# Experiments:
# [1] = biological target: Sphingosine kinase 1 (Homo sapiens) (UniProt Q9NYA1); settings: at 1 µM;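 note: mean SPHK1 inhibition value reported from the GSK PKIS kinase panel screen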
# [2] = biological target: T1, Sphingosine kinase 2 (Homo sapiens) (UniProt Q9NRA0); settings: at 0.1 µM
# T1 sequence (whole entry): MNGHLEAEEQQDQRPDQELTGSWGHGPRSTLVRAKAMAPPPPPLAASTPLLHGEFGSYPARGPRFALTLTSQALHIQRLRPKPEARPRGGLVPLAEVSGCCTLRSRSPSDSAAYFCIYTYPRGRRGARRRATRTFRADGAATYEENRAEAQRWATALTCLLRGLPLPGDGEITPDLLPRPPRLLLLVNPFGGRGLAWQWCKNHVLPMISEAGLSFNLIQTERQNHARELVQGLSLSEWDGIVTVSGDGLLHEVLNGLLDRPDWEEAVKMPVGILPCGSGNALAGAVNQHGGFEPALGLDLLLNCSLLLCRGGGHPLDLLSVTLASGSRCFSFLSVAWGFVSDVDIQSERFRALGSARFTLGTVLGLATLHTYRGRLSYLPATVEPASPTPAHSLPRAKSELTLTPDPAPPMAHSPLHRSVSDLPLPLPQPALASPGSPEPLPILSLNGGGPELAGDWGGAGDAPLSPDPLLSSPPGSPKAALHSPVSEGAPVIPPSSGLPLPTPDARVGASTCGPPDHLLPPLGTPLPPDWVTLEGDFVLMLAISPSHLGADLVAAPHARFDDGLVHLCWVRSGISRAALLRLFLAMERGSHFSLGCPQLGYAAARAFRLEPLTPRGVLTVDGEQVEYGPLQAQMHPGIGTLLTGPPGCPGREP
# [3] = biological target: T1, Sphingosine kinase 2 (Homo sapiens); settings: at 1 µM
# [4] = biological target: Casein kinase II subunit alpha (Homo sapiens) (UniProt P68400); settings: at 0.1 µM
# [5] = biological target: Casein kinase II subunit alpha (Homo sapiens) (UniProt P68400); settings: at 1 µM
# [6] = biological target: T2, Inhibitor of nuclear factor kappa-B kinase subunit epsilon (Homo sapiens) (UniProt Q14164); settings: at 0.1 µM
# T2 sequence (whole entry): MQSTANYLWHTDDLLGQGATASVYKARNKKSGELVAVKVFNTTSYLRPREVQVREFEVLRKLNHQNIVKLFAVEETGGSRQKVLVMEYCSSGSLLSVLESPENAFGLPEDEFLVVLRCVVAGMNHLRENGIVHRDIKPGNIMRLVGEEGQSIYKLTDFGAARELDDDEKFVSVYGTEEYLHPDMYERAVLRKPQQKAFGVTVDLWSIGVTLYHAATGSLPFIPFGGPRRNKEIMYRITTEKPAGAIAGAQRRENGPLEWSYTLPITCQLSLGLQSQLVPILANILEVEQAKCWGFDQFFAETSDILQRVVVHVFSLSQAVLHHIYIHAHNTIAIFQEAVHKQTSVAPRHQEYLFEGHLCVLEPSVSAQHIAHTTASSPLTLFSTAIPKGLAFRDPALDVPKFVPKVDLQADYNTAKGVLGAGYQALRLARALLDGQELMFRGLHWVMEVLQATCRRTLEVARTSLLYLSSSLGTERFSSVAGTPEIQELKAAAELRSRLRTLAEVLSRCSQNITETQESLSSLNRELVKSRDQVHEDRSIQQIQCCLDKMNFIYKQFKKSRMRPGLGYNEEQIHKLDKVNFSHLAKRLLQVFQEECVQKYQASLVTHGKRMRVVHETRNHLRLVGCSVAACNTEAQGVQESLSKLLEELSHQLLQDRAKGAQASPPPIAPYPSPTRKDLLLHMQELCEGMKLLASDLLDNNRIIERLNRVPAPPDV
# [7] = biological target: T2, Inhibitor of nuclear factor kappa-B kinase subunit epsilon (Homo sapiens); settings: at 1 µM
# [8] = biological target: T3, Serine/threonine-protein kinase Nek1 (Homo sapiens) (UniProt Q96PY6); settings: at 0.1 µM
# T3 sequence (whole entry): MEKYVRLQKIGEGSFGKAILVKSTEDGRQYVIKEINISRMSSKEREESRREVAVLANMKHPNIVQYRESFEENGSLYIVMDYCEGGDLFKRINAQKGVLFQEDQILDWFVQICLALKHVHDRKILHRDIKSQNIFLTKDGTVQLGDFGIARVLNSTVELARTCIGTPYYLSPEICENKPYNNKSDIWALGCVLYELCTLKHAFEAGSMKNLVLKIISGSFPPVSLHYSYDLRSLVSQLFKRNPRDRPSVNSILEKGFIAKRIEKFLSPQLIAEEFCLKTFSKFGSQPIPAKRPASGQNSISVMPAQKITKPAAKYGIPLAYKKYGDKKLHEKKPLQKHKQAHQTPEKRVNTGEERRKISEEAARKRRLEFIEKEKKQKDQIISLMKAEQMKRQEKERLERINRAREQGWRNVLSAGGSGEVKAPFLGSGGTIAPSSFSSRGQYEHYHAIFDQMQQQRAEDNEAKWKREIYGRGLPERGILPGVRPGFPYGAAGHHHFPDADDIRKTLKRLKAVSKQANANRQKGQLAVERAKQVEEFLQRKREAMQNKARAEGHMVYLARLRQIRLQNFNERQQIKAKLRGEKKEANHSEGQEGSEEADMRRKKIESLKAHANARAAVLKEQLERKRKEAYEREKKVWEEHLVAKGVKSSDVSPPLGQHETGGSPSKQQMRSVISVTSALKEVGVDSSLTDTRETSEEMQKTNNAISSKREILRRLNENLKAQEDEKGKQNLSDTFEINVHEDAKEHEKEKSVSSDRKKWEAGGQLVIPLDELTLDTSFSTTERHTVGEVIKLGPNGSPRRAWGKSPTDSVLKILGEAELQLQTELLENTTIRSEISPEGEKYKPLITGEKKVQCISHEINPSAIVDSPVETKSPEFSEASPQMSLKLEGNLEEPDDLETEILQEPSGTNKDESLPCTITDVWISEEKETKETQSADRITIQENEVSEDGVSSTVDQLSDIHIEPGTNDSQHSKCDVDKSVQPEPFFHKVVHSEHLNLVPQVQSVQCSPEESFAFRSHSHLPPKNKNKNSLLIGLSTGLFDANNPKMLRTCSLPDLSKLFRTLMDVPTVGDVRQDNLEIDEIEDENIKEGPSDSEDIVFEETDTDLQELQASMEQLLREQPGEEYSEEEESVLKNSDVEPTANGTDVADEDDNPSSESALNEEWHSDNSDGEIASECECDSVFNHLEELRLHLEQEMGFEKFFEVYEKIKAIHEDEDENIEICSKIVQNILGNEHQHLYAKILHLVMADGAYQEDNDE
# [9] = biological target: T3, Serine/threonine-protein kinase Nek1 (Homo sapiens); settings: at 1 µM
# [10] = biological target: T4, Serine/threonine-protein kinase Nek2 (Homo sapiens) (UniProt P51955); settings: at 0.1 µM
# T4 sequence (whole entry): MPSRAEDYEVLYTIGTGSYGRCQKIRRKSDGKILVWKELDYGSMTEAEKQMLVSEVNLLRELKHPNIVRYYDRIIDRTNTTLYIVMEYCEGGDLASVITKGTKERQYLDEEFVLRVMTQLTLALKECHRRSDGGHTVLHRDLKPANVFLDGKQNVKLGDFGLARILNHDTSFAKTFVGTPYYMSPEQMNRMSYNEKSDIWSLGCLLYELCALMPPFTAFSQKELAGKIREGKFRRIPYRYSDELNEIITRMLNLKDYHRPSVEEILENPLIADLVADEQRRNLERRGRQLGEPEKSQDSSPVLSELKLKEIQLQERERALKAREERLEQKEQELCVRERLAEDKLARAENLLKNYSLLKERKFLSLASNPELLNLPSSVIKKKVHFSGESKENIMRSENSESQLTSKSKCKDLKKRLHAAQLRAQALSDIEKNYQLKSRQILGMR
# [11] = biological target: T4, Serine/threonine-protein kinase Nek2 (Homo sapiens); settings: at 1 µM
# [12] = biological target: Serine/threonine-protein kinase Nek6 (Homo sapiens) (UniProt Q9HC98); settings: at 0.1 µM
# [13] = biological target: Serine/threonine-protein kinase Nek6 (Homo sapiens) (UniProt Q9HC98); settings: at 1 µM
# [14] = biological target: Serine/threonine-protein kinase Nek7 (Homo sapiens) (UniProt Q8TDX7); settings: at 0.1 µM
# [15] = biological target: Serine/threonine-protein kinase Nek7 (Homo sapiens) (UniProt Q8TDX7); settings: at 1 µM
# [16] = biological target: T5, Serine/threonine-protein kinase Nek9 (Homo sapiens) (UniProt Q8TD19); settings: at 0.1 µM;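 note: reported value is the mean percent inhibition of NEK9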
# T5 sequence (whole entry): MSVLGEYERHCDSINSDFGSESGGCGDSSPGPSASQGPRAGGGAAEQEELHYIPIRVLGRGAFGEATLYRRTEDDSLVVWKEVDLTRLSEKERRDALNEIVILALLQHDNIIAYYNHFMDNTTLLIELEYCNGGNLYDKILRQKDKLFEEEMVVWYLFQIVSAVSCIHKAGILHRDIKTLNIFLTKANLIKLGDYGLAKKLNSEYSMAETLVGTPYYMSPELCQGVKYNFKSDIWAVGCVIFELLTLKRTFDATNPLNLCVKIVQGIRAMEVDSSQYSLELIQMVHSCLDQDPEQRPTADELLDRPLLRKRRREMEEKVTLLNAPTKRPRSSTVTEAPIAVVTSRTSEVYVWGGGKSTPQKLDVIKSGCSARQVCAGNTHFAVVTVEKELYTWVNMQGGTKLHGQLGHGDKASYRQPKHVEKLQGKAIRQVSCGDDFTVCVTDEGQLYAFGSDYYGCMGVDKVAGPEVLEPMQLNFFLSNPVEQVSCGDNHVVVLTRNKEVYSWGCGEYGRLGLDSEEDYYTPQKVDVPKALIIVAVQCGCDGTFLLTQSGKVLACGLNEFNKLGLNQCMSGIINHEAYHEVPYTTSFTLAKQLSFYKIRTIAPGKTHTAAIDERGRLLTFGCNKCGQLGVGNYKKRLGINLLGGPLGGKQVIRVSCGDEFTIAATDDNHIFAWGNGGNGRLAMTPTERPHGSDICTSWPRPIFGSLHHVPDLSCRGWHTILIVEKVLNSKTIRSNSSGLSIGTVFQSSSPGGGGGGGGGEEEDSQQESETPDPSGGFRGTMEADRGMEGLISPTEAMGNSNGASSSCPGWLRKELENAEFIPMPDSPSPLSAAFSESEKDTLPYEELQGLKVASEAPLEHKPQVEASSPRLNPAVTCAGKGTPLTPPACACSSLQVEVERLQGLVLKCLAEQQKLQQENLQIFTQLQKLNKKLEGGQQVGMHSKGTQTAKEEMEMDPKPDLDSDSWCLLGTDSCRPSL
# [17] = biological target: T6, Inhibitor of nuclear factor kappa-B kinase subunit alpha (Homo sapiens) (UniProt O15111); settings: at 1 µM;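 note: mean inhibition of IKKA, from the GSK PKIS data set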
# T6 sequence (whole entry): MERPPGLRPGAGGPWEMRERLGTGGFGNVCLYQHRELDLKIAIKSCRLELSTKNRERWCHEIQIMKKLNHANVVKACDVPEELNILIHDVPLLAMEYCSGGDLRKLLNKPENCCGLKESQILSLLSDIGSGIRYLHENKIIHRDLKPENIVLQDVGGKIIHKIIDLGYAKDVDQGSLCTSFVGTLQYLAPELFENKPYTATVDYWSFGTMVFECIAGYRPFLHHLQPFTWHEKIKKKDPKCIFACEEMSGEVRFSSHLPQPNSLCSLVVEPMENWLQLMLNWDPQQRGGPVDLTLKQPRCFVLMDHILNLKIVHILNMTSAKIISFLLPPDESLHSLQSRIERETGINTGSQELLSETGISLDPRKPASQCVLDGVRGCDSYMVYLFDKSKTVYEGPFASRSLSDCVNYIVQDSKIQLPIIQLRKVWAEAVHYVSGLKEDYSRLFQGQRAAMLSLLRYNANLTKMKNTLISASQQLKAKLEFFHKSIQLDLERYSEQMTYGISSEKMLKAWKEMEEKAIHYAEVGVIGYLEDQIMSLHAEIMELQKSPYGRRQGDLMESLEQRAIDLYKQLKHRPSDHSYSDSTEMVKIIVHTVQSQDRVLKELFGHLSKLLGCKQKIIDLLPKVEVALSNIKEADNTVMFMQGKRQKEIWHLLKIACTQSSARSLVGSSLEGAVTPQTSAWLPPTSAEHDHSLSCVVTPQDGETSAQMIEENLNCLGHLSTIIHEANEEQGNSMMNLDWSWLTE
# [18] = biological target: T7, Inhibitor of nuclear factor kappa-B kinase subunit beta (Homo sapiens) (UniProt O14920); settings: at 0.1 µM
# T7 sequence (whole entry): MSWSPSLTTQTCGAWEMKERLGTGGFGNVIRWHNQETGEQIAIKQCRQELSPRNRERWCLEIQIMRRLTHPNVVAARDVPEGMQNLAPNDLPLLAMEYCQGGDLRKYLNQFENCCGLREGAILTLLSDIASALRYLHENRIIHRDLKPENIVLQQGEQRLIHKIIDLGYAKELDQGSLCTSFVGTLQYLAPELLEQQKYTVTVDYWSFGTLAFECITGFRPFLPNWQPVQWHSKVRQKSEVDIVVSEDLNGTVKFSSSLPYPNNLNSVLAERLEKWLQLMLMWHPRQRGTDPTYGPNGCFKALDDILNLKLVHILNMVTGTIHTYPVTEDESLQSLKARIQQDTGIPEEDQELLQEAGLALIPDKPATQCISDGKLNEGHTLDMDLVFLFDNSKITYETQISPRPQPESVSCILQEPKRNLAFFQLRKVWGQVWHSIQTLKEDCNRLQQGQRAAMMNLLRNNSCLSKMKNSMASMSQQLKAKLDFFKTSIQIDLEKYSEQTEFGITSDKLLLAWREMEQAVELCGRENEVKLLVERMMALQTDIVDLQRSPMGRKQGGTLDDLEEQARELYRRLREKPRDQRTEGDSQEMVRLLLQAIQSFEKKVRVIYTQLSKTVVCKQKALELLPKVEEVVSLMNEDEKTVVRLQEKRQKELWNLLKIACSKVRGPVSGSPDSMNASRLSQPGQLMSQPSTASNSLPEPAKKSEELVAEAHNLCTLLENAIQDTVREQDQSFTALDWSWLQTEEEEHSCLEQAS
# [19] = biological target: T7, Inhibitor of nuclear factor kappa-B kinase subunit beta (Homo sapiens); settings: at 1 µM
# Chain of Casein kinase II subunit alpha (Homo sapiens) (P68400 whole entry, looked up): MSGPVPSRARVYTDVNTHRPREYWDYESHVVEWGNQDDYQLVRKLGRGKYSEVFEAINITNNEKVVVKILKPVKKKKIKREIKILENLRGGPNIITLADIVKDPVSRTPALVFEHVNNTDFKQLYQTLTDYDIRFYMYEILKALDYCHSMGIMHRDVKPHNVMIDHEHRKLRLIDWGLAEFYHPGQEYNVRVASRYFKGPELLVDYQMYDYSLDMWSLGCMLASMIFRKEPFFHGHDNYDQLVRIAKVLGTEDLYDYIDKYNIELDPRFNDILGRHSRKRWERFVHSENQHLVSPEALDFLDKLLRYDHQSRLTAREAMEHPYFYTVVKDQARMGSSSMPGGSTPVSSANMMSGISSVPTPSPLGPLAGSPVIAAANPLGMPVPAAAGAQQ
# Chain of Serine/threonine-protein kinase Nek6 (Homo sapiens) (Q9HC98 whole entry): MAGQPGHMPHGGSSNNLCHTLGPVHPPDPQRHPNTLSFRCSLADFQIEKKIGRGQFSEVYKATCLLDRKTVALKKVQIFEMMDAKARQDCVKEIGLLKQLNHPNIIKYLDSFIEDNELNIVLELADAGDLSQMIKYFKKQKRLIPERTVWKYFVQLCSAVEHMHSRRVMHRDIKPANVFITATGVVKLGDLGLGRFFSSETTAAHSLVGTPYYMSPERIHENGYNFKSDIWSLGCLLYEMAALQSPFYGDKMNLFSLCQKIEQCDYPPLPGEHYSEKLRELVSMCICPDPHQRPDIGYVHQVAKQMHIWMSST
# Chain of Serine/threonine-protein kinase Nek7 (Homo sapiens) (Q8TDX7 whole entry, looked up): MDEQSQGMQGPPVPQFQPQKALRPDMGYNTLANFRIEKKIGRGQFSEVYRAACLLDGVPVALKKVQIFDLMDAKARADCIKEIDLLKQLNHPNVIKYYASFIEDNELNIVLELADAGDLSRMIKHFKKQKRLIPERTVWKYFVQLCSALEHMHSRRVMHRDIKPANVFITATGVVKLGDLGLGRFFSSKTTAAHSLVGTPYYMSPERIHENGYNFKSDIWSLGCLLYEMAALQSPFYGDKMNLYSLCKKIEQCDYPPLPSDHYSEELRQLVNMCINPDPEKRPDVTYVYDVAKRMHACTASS
# Chain of Sphingosine kinase 1 (Homo sapiens) (Q9NYA1 whole entry): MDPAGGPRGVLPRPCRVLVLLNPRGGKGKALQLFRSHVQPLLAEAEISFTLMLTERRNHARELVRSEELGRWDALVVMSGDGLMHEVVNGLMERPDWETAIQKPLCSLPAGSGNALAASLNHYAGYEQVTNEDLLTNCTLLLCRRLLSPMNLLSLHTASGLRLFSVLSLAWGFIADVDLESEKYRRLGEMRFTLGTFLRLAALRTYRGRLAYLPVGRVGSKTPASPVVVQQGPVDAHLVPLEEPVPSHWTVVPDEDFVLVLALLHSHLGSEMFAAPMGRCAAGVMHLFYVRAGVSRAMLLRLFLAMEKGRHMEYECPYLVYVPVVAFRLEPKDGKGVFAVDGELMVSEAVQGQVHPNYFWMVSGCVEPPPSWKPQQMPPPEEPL
SMILES,inhibition [1] [%],inhibition [2] [%],inhibition [3] [%],inhibition [4] [%],inhibition [5] [%],inhibition [6] [%],inhibition [7] [%],inhibition [8] [%],inhibition [9] [%],inhibition [10] [%],inhibition [11] [%],inhibition [12] [%],inhibition [13] [%],inhibition [14] [%],inhibition [15] [%],inhibition [16] [%],inhibition [17] [%],inhibition [18] [%],inhibition [19] [%]
NC(=O)c1cc(-c2ccc(F)cc2)cc(-c2ccncc2)c1N,4.1,1.03,-1.1,3.42,8.62,6.05,3.16,1.62,1.03,4.7,3.75,4.68,6.66,6.78,4.73,7.94,–,–,–
Fc1ccc(-c2ncn(CCCN3CCOCC3)c2-c2ccncc2)cc1,-2.07,-0.81,-0.25,-2.49,-6,4.58,–,0.93,0.52,-0.45,-0.45,1.11,-0.51,2.31,1.74,0.56,-8.87,7.22,3.34

# Reference: ChEMBL document CHEMBL1961873, “Compounds: GSK PKIS; Assays: Nanosyn kinase panel” (2012)
